aSyn 5UTR inh = 5' untranslated region of α-synuclein, MLPCN primary screen | alpha-synuclein 5'UTR reporter, inhibitor activity | inhibition, % (tested at 7.5 µM) | 0.82% of 300,000 active | AID 1813; in the data active means inhibition above about 60%;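 further: H4 neuroglioblastoma cells stably carrying SNCA 5'UTR luciferase fusion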
MITF TRPM1 inh = inhibitors of MITF-driven TRPM1 promoter in melanoma cells; SK-MEL-5 TRPM1 promoter luciferase, 24 h; 0.83% of 330,000 active; inhibition, % at 12.5 µM; AID 488899;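 active means mean inhibition across replicates of 60% or more, whatever share of single replicates reaches that level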
Shn3 inh set2 = Schnurri-3 reporter inhibition in Clone20 osteoblasts. inhibition, % at 12.5 µM. Clone20 osteoblast Shn3 3'UTR firefly luciferase, 24 h. 0.52% of 360,000 active;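 active means mean inhibition of at least 75% with every replicate also reaching 75%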
EBV LMP1 NFkB = Epstein-Barr LMP1 NF-kappaB reporter inhibition; inhibition, % at 12.5 µM; LMP1-induced NF-kappaB luciferase reporter cells, luminescence; AID 504558; 0.69% of 350,000 active; in the data active means inhibition above about 41%
PAX8 reporter = inhibitors of PAX8 transcriptional activity in RMG-I cells; RMG-I TPO-luciferase reporter, SteadyGlo, 24 h; 1.2% of 360,000 active; inhibition, % at 12.6 µM;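 active means mean replicate inhibition at least 60% with every replicate also reaching 60%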;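 further: luciferase light reporting Pax8 driven TPO promoter activity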
Numbers stand for hits; n = inactive; u = inconclusive; x = not tested or not shown; ! = not confirmed by another sample. A selection: hits, their analogues and other compounds. The true share with any hit is near 2.1%.

SMILES	aSyn 5UTR inh	MITF TRPM1 inh	Shn3 inh set2	EBV LMP1 NFkB	PAX8 reporter
COc1cc(C2=NOC(C(=O)NCc3ccccn3)C2)cc(OC)c1OC (stereo not drawn)	n	n	n	n	x
O=P(CCc1ccccc1)(c1ccccc1)c1ccccc1	x	n	n	n	x
COc1ccc2nc(-c3ccccn3)[nH]c2c1	n	n	n	n	n
C[C@@H]1CN([C@@H](C)CO)C(=O)c2cc(NS(=O)(=O)c3ccc(F)cc3)ccc2O[C@@H](C)CCCCO[C@@H]1CN(C)Cc1ccc(C(F)(F)F)cc1	x	x	x	x	88.0
Cc1cccc(C(=O)O/N=C(\N)Cc2cccc3ccccc23)c1	n	n	n	n	x
C[C@H]1CN([C@@H](C)CO)C(=O)CCCn2nncc2CO[C@H]1CN(C)C(=O)Nc1ccccc1	x	x	n	n	n
CC(=O)Oc1cccc(N2C(=O)c3ccccc3C2=O)c1	n	n	n	n	77.7
COc1ccc(-c2nc(-c3ccccc3OC)no2)cc1OC	n	n	n	n	x
COCCNCC(O)CON=C1c2ccccc2-c2ccccc21 (stereo not drawn)	n	n	n	n	n
O=C(O)c1cc(OCc2ccccc2)cc(OCc2ccccc2)c1	n	n	n	n	n
C[C@@H]1CCCCO[C@H](CN(C)Cc2ccc(Cl)c(Cl)c2)[C@@H](C)CN([C@@H](C)CO)C(=O)c2cc(NC(=O)c3ccccc3)ccc2O1	x	x	x	x	82.2
CCCNC(=O)COc1nc2ccccc2nc1N1CCOCC1	n	n	n	n	103.2
O=C(c1ccc(-c2nc3ccccc3s2)s1)N1CCOCC1	100.4	x	x	x	66.3
CC(=NNc1nc2ccccc2o1)c1cc2ccccc2cn1	x	n	n	57	x
CCN(C(=O)COC(=O)c1cc2ccccc2cc1O)C1CCS(=O)(=O)C1 (stereo not drawn)	n	n	n	n	n
Cc1ccccc1S(=O)(=O)N1CC[C@@H]2[C@H](CO)Nc3ccc(-c4cccc(F)c4)cc3[C@@H]21	x	x	x	x	114.0
COc1ccc(C(=O)Nc2cccc(C(=O)N/N=C/c3ccc(OC)cc3OC)c2)cc1	83	n	n	67	n
O=C(O)c1cccc(COc2ccc3c(c2)CCC3)c1	81	96	n	85	108
Cc1ccc(Cl)cc1N1CCN(C(=O)c2cc3c(=O)[nH]c4ccccc4c3n2C)CC1	n	64	n	n	n
CS(=O)(=O)N(CC(=O)Nc1ccc(S(=O)(=O)N2CCOCC2)cc1)c1ccccc1Br	n	n	n	n	n
N=c1sc2ccccc2n1-c1ccccc1	n	n	n	n	x
OCC1OC(n2ccc3c2ncn2ncnc32)C(O)C1O (stereo not drawn)	x	x	n	n	71.9
COc1cc(-c2noc(C)c2C#CCO)cc(OC)c1OC	n	n	n	n	n
C=CCN1CCc2cc(O)c(O)cc2C(c2ccccc2)C1 (stereo not drawn)	x	n	n	77	n
CC(NC(=O)C12CC3CC(CC(C3)C1)C2)C(=O)NN=Cc1ccc([N+](=O)[O-])o1 (stereo not drawn)	x	62	n	n	n
SMILES	aSyn 5UTR inh	MITF TRPM1 inh	Shn3 inh set2	EBV LMP1 NFkB	PAX8 reporter
COc1ccc(NC(=O)C(NC(=O)c2ccccc2)C(C)C)cc1 (stereo not drawn)	n	n	n	n	n
COC(=O)Cn1c(=O)c(C(=O)CCl)c(N)n(Cc2ccccc2)c1=O	n	n	x	n	63
CN1c2ccc(-c3ccc(C#N)cc3)cc2[C@@H]2[C@@H](CCN2C(=O)CN2CCOCC2)[C@H]1CO	x	x	x	x	n
O=C(Nc1ccc(N2CCOCC2)cc1)C1CCN(C(=O)OCc2ccccc2)CC1	n	n	n	n	n
CCN(CC)c1ccc(Nc2cc3n(c(=O)n2)CCc2cc(OC)c(OC)cc2-3)cc1	74	n	n	n	n
COc1cccc(-c2ccc3c(c2)[C@H]2[C@H](CCN2S(=O)(=O)c2ccccc2F)[C@@H](CO)N3)c1	x	x	x	x	101.0
Cc1ccccc1S(=O)(=O)N1[C@@H]2CNC[C@H]1C2c1ccc(-c2cccc(C(=O)N(C)C)c2)cc1 (stereo partly drawn)	x	x	x	x	n
CS(=O)(=O)Nc1ccc2c(c1)OCC(=O)N2Cc1ccccc1	n	n	n	n	n
C[C@@H]1CN([C@H](C)CO)C(=O)c2cc(NC(=O)Nc3ccc(F)cc3)ccc2O[C@@H](C)CCCCO[C@H]1CN(C)S(=O)(=O)c1ccc(Cl)cc1	x	x	n	x	76.1
CC(n1cnnn1)C12CC3CC(CC(C3)C1)C2 (stereo not drawn)	n	n	n	n	x
Cc1cc(C)c(NC(=O)CS(=O)CC(=O)NCCN2CCCCCC2)c(C)c1 (stereo not drawn)	n	n	n	n	n
COc1ccc(C(=O)N[C@H](C(=O)Nc2nc3ccccc3[nH]2)C(C)C)cc1	106.1	n	n	n	n
CC(=O)C1C(=O)CC(C)(O)C(C(C)=O)C1c1ccc(N(C)C)cc1 (stereo not drawn)	n	n	n	n	x
CCn1cc(/C=C/c2cc[n+](C)cc2)c2ccccc21	n	n	n	n	77
Cc1ccc(NC(=O)c2ccc(F)cc2F)cc1NS(C)(=O)=O	n	x	n	x	n
CS(=O)(=O)c1ccccc1C(=O)Nc1nc2ccccc2[nH]1	n	n	n	n	n
COc1ccc(S(=O)(=O)N2CCCCN3[C@H](CO)[C@H](c4ccc(C#CC(C)C)cc4)[C@H]3C2)cc1	x	x	x	x	76.8
CS(=O)(=O)Nc1ccc(C(=O)N2CCN(c3ccccc3)CC2)cc1	x	n	n	n	x
CN1/C(=C/C=C/c2n(C)c3cc([N+](=O)[O-])c([N+](=O)[O-])cc3[n+]2C)C(C)(C)c2ccccc21	x	x	n	n	100
CCC(=O)NC(c1cc(Cl)c2cccnc2c1O)C1CC1 (stereo not drawn)	x	n	n	40	66
O=C(Nc1ccc(F)cc1)N1CC(=O)N2[C@@H](CO)[C@@H](c3ccc(C#CC4CC4)cc3)[C@@H]2C1	x	x	x	x	n
CCn1c(COc2ccc(C)cc2)nnc1SCC(=O)Nc1ccc(S(N)(=O)=O)cc1	n	n	n	n	x
CC1(C)Nc2ccccc2C(=O)N1c1ccccc1	n	n	n	62	n
CCN1/C(=C/c2ccc3cc(C)ccc3[n+]2C)Sc2ccc3sccc3c21	x	77.3	91.2	n	100.1
COc1ccc(-c2cn(-c3ccc(OC)cc3)c3[n+]2-c2ccccc2CC3)cc1	n	69	u	n	92
COc1ccc(NC(=O)NCCN2CCN(c3cc(OC)ccc3OC)CC2)cc1	n	n	n	n	n
O=[N+]([O-])c1ccc(/C=C/c2ccc3ccccc3n2)cc1	n	n	n	n	n
CC1(c2nnc(-c3cccc(Cl)c3)o2)CC(c2cccc(F)c2)=NO1 (stereo not drawn)	n	n	n	n	n
CCN(CC)CCNC(=O)c1ccc(N2CCCCC2)c(NS(=O)(=O)c2ccc(C)cc2)c1	n	n	n	n	x
COc1cc(/C=N/NC(=O)C(=O)/C=C2\NC3(CCCC3)Cc3ccccc32)ccc1O	n	n	n	n	n

Bioassay records (PubChem)
